Data: publication PMC4336329 (PLoS ONE, 2015)
In all, about 310,000 compounds went through this assay and about 14,000 (4.5%) showed an effect of 50% or more. The effect is printed as a negative number. The entries come from a sample that favours strong results as a whole.

The compounds below were run against human ether-à-go-go-related gene (hERG) potassium channel (human, UniProt Q12809) (assay: primary screen, population patch clamp on CHO cells stably expressing hERG; higher = less effect of the substance).
Chain of human ether-à-go-go-related gene (hERG) potassium channel (Q12809 whole entry, looked up): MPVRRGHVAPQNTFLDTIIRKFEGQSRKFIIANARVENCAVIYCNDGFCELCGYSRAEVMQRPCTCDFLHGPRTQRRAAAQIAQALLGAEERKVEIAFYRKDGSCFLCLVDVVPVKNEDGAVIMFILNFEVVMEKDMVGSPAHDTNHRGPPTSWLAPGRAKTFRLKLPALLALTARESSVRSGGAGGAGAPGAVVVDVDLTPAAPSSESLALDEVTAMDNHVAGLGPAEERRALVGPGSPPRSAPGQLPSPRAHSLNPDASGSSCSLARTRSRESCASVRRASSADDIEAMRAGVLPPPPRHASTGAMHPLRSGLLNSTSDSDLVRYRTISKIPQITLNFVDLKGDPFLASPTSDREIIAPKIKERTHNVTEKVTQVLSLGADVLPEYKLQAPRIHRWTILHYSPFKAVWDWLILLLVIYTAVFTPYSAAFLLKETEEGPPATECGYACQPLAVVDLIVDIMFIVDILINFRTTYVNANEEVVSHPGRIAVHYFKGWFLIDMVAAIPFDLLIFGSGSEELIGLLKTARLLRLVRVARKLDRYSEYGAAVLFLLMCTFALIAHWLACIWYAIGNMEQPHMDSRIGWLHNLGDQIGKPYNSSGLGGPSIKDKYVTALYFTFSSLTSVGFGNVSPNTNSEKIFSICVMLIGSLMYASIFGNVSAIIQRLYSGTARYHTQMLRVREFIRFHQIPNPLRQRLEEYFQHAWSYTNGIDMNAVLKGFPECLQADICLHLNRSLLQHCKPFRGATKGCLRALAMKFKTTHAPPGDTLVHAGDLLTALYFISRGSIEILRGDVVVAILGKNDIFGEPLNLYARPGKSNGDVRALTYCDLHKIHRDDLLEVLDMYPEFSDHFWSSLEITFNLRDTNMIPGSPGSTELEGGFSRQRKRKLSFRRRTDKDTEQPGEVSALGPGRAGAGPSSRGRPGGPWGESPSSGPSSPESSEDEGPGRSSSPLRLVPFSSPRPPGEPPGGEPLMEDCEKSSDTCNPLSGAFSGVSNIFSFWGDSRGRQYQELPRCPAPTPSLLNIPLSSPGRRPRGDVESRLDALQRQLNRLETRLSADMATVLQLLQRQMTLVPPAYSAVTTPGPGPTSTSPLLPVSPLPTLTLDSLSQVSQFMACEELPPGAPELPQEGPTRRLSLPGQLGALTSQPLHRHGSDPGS
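Further: peak tail current of the secondary pulse compared with the same well before compound.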

Compound | hERG current change (%, negative = inhibition) at 10uM [%]
O=C(NCCN1CCN(c2ccc([N+](=O)[O-])cc2)CC1)NCc1ccccc1 | -67.7
COC(=O)c1c(C)[nH]c(C=O)c1-c1ccccc1 | 10.3
CCC1CCCCN1c1cc(C)nc2cc(-c3cccc(C)c3)nn12 (stereo not drawn) | -1.65
Cc1cc(C(F)F)n2nc(C(=O)Nc3sc4c(c3C(N)=O)CCC4)nc2n1 | -60.9
CC(=O)c1cc(C(c2csc(C(C)=O)c2)c2csc(C(C)=O)c2)cs1 | -72.6
Cc1ccc(S(=O)(=O)Nc2cccc(C(=O)NC3CCN(Cc4ccccc4)CC3)c2)cc1F | -80.6
Cc1ccc(NC(=O)C(c2ccccc2)N2CCN(CC(=O)NC3CC3)CC2)cc1 (stereo not drawn) | -18.1
O=C(NC(=S)Nc1cc(C(F)(F)F)ccc1N1CCOCC1)c1ccco1 | 3.6
CCCCC1=CC2=CC(=O)C(C)(OC(=O)CC)C(=O)C2=CN1CCc1c[nH]c2ccccc12 (stereo not drawn) | -3.97
Cc1cccc(C)c1NC(=O)CNc1ccccc1 | 5.02
COCC1CCCCN1C(=O)c1ccc(OC2CCN(Cc3ccccn3)CC2)cc1 (stereo not drawn) | 1.34
Cc1ccccc1CCNCc1ccc(Br)cc1 | -53.6
O=C(COc1ccc(S(=O)(=O)N2CCOCC2)cc1)NCC1CCCO1 (stereo not drawn) | -15.1
O=C(Nc1ccc(Cl)cc1)C1=Cc2ccccc2OC1 | -9.34
COc1cc(Br)cc(CN2CCN(C=O)CC2)c1O | -2.6
Cc1ccsc1-c1nc(CN2CCCC2c2ccc(F)cc2)c(C)o1 (stereo not drawn) | 24.9
Br.C1=C(c2cccc3ccccc23)N2CCN=C2S1 | -34.5
COc1cccc(CN2CC(C(=O)NCCc3ccc(C)s3)CCC2=O)c1 (stereo not drawn) | -26.5
COc1ccc(-c2n[nH]c(=S)n2C2CCCCC2)cc1 | 20.2
CCOC(=O)[C@@H]1[C@H]2COc3cc(OC)ccc3[C@@H]2N2C(=O)N(c3cccc(C)c3)C(=O)[C@@]12C | -5.14
Cc1ccc(S(=O)(=O)NNC(=O)Cc2cccn2C)cc1 | 11.2
CC(C)C[C@H](NC(=O)C1CC(=O)N(c2ccc3c(c2)OCO3)C1)C(=O)NC1CCCC1 (stereo partly drawn) | -0.704
Cc1ccc(CN2CCCC(C(=O)c3sccc3C)C2)o1 (stereo not drawn) | -11
CCOC(=O)N1CCN(C(=O)c2ccc(CS(=O)(=O)c3ccc(OC)cc3)o2)CC1 | -16
Cc1ccc(C)c(OCC(=O)N(Cc2nnc(-c3ccccc3Cl)o2)C2CC2)c1 | -20.9
Cc1ccc([N+](=O)[O-])cc1NC(=O)C(C)N1CCCCC1 (stereo not drawn) | 30.2
COc1cc2c(cc1OC)C1(CCCC1)CNC2c1ccc([N+](=O)[O-])cc1.Cl (stereo not drawn) | -50
